Out of some 360,000 compounds screened, about 1,400 (0.39%) were called active. This is one part of a sample in which actives are shown more often than they occur. Rule as the data show it: active = inhibition above about 5% (passing the limit was not always enough); inactive = the rest.

Among the data in PubChem BioAssay AID588664 (The Scripps Research Institute Molecular Screening Center, 2011) are inhibition values, retold here.

For the test, the target named is Tyrosine-protein kinase ABL1 (Homo sapiens) + Ras and Rab interactor 1 (Homo sapiens) (UniProt P00519+Q13671). Put plainly: disruptors of human Abl and Rin1 association – biochemical, TR-FRET, primary screen (AID 588664). To be noted: TR-FRET Rin1/Abl binding, at 7.35 µM, active compounds read high.
Chain of Tyrosine-protein kinase ABL1 (Homo sapiens) + Ras and Rab interactor 1 (Homo sapiens) (P00519 whole entry, looked up): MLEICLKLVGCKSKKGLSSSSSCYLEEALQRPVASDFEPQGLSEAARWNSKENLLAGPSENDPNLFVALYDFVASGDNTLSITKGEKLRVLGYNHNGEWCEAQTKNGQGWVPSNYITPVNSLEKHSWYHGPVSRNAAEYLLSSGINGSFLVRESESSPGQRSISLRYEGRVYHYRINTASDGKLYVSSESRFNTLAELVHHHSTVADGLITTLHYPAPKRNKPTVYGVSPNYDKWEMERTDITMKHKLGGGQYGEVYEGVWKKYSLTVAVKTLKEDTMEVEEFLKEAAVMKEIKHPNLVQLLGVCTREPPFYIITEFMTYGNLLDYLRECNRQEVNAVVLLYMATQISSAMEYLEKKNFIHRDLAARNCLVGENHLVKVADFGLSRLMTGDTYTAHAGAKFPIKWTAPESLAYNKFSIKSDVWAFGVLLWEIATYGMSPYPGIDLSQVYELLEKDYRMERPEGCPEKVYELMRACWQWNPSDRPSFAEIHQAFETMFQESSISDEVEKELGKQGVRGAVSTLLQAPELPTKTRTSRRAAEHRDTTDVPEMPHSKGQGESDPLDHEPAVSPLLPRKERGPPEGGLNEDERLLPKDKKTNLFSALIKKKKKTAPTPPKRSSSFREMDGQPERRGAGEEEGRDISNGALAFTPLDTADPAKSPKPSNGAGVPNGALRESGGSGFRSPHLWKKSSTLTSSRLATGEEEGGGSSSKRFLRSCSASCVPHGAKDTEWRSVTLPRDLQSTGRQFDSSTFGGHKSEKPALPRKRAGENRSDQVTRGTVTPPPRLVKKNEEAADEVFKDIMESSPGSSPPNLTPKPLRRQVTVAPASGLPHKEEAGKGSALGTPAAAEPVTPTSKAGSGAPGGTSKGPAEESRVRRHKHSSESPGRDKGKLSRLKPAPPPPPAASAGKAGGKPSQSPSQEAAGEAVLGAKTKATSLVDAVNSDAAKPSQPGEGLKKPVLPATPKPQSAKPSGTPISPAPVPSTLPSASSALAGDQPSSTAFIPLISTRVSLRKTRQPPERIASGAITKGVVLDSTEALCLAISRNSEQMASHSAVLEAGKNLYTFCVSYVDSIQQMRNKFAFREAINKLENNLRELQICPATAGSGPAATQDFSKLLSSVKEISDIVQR
Chain of Tyrosine-protein kinase ABL1 (Homo sapiens) + Ras and Rab interactor 1 (Homo sapiens) (Q13671 whole entry, looked up): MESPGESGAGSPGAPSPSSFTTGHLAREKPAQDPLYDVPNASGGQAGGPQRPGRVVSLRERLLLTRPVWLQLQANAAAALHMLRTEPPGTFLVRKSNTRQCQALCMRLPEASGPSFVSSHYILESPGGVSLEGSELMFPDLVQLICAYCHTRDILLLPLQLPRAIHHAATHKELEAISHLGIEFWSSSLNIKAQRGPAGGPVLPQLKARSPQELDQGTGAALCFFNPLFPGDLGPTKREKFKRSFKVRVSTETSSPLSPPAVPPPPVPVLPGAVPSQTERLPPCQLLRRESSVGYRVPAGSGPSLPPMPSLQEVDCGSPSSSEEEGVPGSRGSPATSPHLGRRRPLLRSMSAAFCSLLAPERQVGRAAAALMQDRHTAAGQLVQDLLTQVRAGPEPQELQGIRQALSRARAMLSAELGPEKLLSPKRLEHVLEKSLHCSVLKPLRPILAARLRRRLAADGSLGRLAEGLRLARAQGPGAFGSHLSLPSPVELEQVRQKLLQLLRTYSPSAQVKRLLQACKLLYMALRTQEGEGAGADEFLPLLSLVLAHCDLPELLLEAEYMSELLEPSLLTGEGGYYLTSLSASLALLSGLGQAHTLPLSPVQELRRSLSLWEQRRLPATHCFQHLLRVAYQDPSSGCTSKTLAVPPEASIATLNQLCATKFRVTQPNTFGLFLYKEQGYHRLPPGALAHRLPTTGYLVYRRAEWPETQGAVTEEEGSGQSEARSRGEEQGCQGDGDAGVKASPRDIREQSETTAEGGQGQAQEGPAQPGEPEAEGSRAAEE
Take `CC(OC(=O)/C=C/c1ccccc1)C(=O)Nc1ccc(C(N)=O)cc1` (stereo not drawn): the inhibition was 1.19% (inactive).

With `COc1cccc(N2C(=O)C3CCCN3C2c2ccc(F)cc2)c1` (stereo not drawn), the inhibition was 1.17% (inactive).

`COc1ccc(N(CC(=O)NC2CCCCC2)S(=O)(=O)c2c(C)[nH]c(=O)[nH]c2=O)cc1`: the inhibition was 0.98% (inactive).

`CC1(C(=O)Nc2cccc3c2CCCC3)CCN1C(=O)C1(c2ccccc2)CC1` (stereo not drawn): the inhibition is 1.83% (inactive).

In the case of `Cc1ccccc1CN1C[C@@H]2C[C@@H](c3cn(C)nc3-c3ccccc3)N3CCC[C@@]23C1=O`, the inhibition is -1.71% (inactive).

On to `Cc1cc(=O)oc2cc(OCC(=O)N3CCN(c4ccc(F)cc4)CC3)c(Cl)cc12`, for which the inhibition was -4.94% (inactive).

`CC(NS(=O)(=O)c1ccc(OCC(=O)N2CCCC2)cc1)c1ccccc1` (stereo not drawn): the inhibition is 1.07% (inactive).

As for `O=C(NC(=S)Nc1ccc(S(=O)(=O)Nc2ncccn2)cc1)c1cccc(Br)c1`, the inhibition is -0.5% (inactive).

Regarding `COc1ccc(NC(=O)CSc2nnc(-c3ccccc3F)n2C2CC2)cc1S(N)(=O)=O`, the inhibition is -3.31% (inactive).

For `Cc1c(NC(=O)C(C)OC(=O)c2ccccc2O)c(=O)n(-c2ccccc2)n1C` (stereo not drawn), the inhibition is -1.15% (inactive).

For the compound `Cc1cc(NC(=O)CSCc2ccccc2C)no1`, the inhibition was -2.34% (inactive).

Turning to `C=C(Br)Cn1c(CCCC)nc2ccccc21`, the inhibition is -1.26% (inactive).

Consider `CNC1(c2nnnn2-c2c(C)cccc2C)CCOC(C)(C)C1` (stereo not drawn), for which the inhibition is -2.89% (inactive).

On to `O=c1oc2ccccc2cc1-c1cn(-c2ccccc2)c(=S)[nH]1`, for which the inhibition is -2.16% (inactive).

As for `CC(CCO)Nc1nc2c([nH]1)c(=O)n(C)c(=O)n2C` (stereo not drawn), the inhibition is 7.16% (active).

Turning to `CN(CC(=O)NCCc1ccc(S(N)(=O)=O)cc1)CC(=O)Nc1ccc(Cl)cc1`, the inhibition is 2.85% (inactive).

On to `NC(=O)c1ccsc1NC(=O)COC(=O)Cc1n[nH]c(=O)c2ccccc12`, for which the inhibition is 1.63% (inactive).

In the case of `CCOC(=O)c1c(NC(=O)CN2C(=O)NC3(CCC(C)CC3)C2=O)sc(C)c1CC` (stereo not drawn), the inhibition is 0.02% (inactive).

With `CCNS(=O)(=O)c1ccc(NC(=O)c2cncc(Br)c2)cc1`, the inhibition is -2.97% (inactive).

`C[C@@H]1CN([C@@H](C)CO)C(=O)CCCn2nncc2CO[C@H]1CN(C)C(=O)Nc1ccc(C(F)(F)F)cc1`: the inhibition is -1.77% (inactive).

For `CC(C(=O)Nc1ccc(S(=O)(=O)N2CCCC2)cc1)N(C)Cc1ccc(F)cc1` (stereo not drawn), the inhibition was 2.65% (inactive).

In the case of `NC(=O)C1CCN(C(=O)c2cn(-c3ccccc3)nc2-c2cccnc2)CC1`, the inhibition is 2.02% (inactive).

On to `COC(=O)c1ccc(NC(=O)CN(c2ccc(C)cc2)S(=O)(=O)c2c(C)n[nH]c2C)cc1`, for which the inhibition was 3.33% (inactive).

Consider `CCOc1ccc(CNC(=O)C2CCCN(c3nnc(C)c4c(C)n(-c5ccccc5)nc34)C2)cc1` (stereo not drawn), for which the inhibition is 20.2% (active).

In the case of `O=C(CCN1C(=O)[C@H]2CC=CC[C@H]2C1=O)NCc1nc(-c2ccccc2)no1`, the inhibition is 4.64% (inactive).

As for `Cc1c(C(=O)Nc2ccccc2)sc2nc3n(c(=O)c12)CCCCC3`, the inhibition was -0.6% (inactive).

As for `COCCNC(=O)CSc1nc(N)c(NC(=O)c2ccco2)c(=O)[nH]1`, the inhibition is -1.82% (inactive).

For `Cc1cc(C)c(C=NNc2nc3c([nH]2)c(=O)n(C)c(=O)n3C)c(C)c1`, the inhibition is 4.38% (inactive).

In the case of `CC1(C)C=Cc2c(ccc3c2OC[C@@H](c2ccc(O)cc2O)C3)O1`, the inhibition was -2.38% (inactive).

Consider `CC(=O)Nc1ccc(NC(=O)CN2C(=O)COc3ccc(S(=O)(=O)N4CCCCC4)cc32)cc1`, for which the inhibition was 2.56% (inactive).

For `CC(=O)c1ccc(NC(=O)c2sc3nc4n(c(=O)c3c2C)CCCCC4)cc1`, the inhibition was 0.85% (inactive).

For `Nc1nc2n(n1)C(c1ccco1)CC(c1ccc(Cl)c(Cl)c1)N2` (stereo not drawn), the inhibition is 6.57% (active).

As to `Cc1nc(CN2CCN(C(=O)CCc3nnc(Cc4c[nH]c5ccccc45)o3)CC2)cs1`, the inhibition is -2.84% (inactive).

Turning to `O=C(CNCc1ccco1)Nc1cc(S(=O)(=O)N2CCOCC2)ccc1N1CCCC1`, the inhibition is 5.51% (active).

For the compound `CCOC(=O)C1CCCN(C(=O)c2ccc(C)c(S(=O)(=O)N3CCCCC3)c2)C1` (stereo not drawn), the inhibition is 2.16% (inactive).

With `O=C(Cn1cnc2cc([N+](=O)[O-])ccc2c1=O)NC(=O)NCc1ccccc1`, the inhibition is -4.46% (inactive).

Consider `CCc1nnc(NC(=O)CSc2nc3ccccc3c(=O)n2CCCOC)s1`, for which the inhibition was 2.09% (inactive).

Consider `Cc1cc2ccccc2n1CCNC(=O)COc1ccc2ccccc2c1`, for which the inhibition is 7.69% (active).

As for `CCOC(=O)c1cn[nH]c1NC(=S)Nc1ccccc1`, the inhibition was -0.64% (inactive).

`COc1ccc(OCCn2ccnc2C)cc1`: the inhibition was 1.4% (inactive).

Take `c1ccc(Cc2nn3c(Cn4cnc5ccccc54)nnc3s2)cc1`: the inhibition was 6.72% (inactive).

Turning to `Cc1ccc(C2CC(c3cccc(C)c3)n3nc(N)nc3N2)cc1` (stereo not drawn), the inhibition was -1.41% (inactive).

As for `COc1ccc(N2C(=O)C3CCCN3C2c2cc(OC)c(OC)cc2OC)cc1` (stereo not drawn), the inhibition is -1.54% (inactive).

For the compound `COc1cccc2c(O)cc(=O)n(C)c12`, the inhibition is -0.91% (inactive).

In the case of `O=c1c2c(nc3n1CCCCC3)sc1c(O)cccc12`, the inhibition is 12.3% (active).

Regarding `COCCNC(=O)Nc1ccc2nc(-c3ccco3)c(-c3ccco3)nc2c1`, the inhibition is 8.86% (active).

Regarding `Fc1cccc(Cl)c1COc1ccc(-c2nnco2)cc1`, the inhibition was 0.01% (inactive).

Regarding `Cc1cc(C(F)(F)F)nn1CC(=O)N1CCCC1`, the inhibition is -1.33% (inactive).

As to `Oc1c(C(c2ccccn2)N2CCOCC2)ccc2cccnc12` (stereo not drawn), the inhibition is 27% (active).

In the case of `O=C1CC(Cc2ccccc2)C(=O)N1c1ccc(Cl)cn1` (stereo not drawn), the inhibition is -3.26% (inactive).

Regarding `Cc1ccc(C(=O)CSc2nc3ccccc3c(=O)n2N)o1`, the inhibition is -0.26% (inactive).

On to `CCc1cc2c(N3CCN(c4nnc(CC)s4)CC3)ncnc2s1`, for which the inhibition was 7.4% (active).

Take `O=C(O)c1cccc2c1C(=O)N(C1CCCC1)C2`: the inhibition is -1.46% (inactive).

Take `C=CCN1C(=O)c2ccc(C(=O)N3CCC(C(=O)OCC)CC3)cc2C1=O`: the inhibition was 2.75% (inactive).

`O=C1CC2(CCCCC2)Oc2ccc(OCC(=O)N3CCOCC3)cc21`: the inhibition was -3.03% (inactive).

On to `COc1ccc(CNC(=O)c2c[nH]c3c(OC)cc(OC)cc3c2=O)cc1`, for which the inhibition is -2.41% (inactive).

With `O=C(Oc1c(-c2ccco2)oc2ccccc2c1=O)c1cccnc1`, the inhibition was 0.23% (inactive).

For the compound `Cc1cccc(C)c1NC(=O)CN1CCN(c2ccc(F)cc2)CC1`, the inhibition was 2.38% (inactive).

As to `O=C(Nc1nn(Cc2ccccc2F)cc1Br)c1cccs1`, the inhibition is -1.24% (inactive).

Take `Cc1cccc(OCc2nnc(SCc3nc4cc(C(F)(F)F)ccc4c(=O)[nH]3)o2)c1`: the inhibition is 4.23% (inactive).

As to `CCOC(=O)N1CCN(C(=O)C2CCN(c3ncnc4c3sc3cccc(F)c34)CC2)CC1`, the inhibition was 18.2% (active).

With `Cc1c(CCC(=O)O)c(=O)oc2c(C)c(OCc3ccccc3Cl)ccc12`, the inhibition is 1.81% (inactive).

For the compound `O=c1[nH]nc(Cc2ccccn2)c2ccccc12`, the inhibition is 1.04% (inactive).

Regarding `Cc1cccc(C)c1NC(=O)CSc1nnc(-c2ccccc2)n1Cc1ccc2c(c1)OCO2`, the inhibition was 8.78% (inactive).

Regarding `CSc1ncnc2c1ncn2CC(=O)C1CCC2C3CCC4=CC(=O)CCC4(C)C3CCC12C` (stereo not drawn), the inhibition is 13.2% (active).

Consider `COc1ccc([N+](=O)[O-])cc1NC(=O)COC(=O)/C=C/c1ccco1`, for which the inhibition is -3.75% (inactive).

With `CCOC(=O)COc1nc(C)cc(C(F)(F)F)c1C#N`, the inhibition was 0.37% (inactive).

As to `COC(=O)c1c(NC(=O)c2ccc(S(=O)(=O)N3CCOCC3)cc2)sc2c1CCN(C(C)C)C2`, the inhibition is 5.81% (inactive).

On to `N#Cc1ccccc1NC(=O)COc1c(Br)cc(Br)c2cccnc12`, for which the inhibition is -0.22% (inactive).

Turning to `CSc1ncnc2c1ncn2CCCNCc1ccco1`, the inhibition was -1.36% (inactive).

As to `Nc1ncnc2c1ncn2[C@@H]1O[C@H](CNS(=O)(=O)c2ccc(-c3ccno3)s2)[C@@H](O)[C@H]1O`, the inhibition was -1.25% (inactive).

In the case of `Cc1cccc(N(C)C(=O)CN2C(=O)COc3ccc(S(=O)(=O)N4CCCCCC4)cc32)c1`, the inhibition is 9.47% (active).

For the compound `CN(C(=O)c1cccc(NC(=O)Cc2ccc(NC(=O)C3CCN(C(=O)C4CCCCC4)CC3)cc2)c1)C1CCC1`, the inhibition was 0.86% (inactive).

In the case of `CCOc1ccc(-n2c(SCC(=O)NC3CCS(=O)(=O)C3)nnc2-c2cccnc2)cc1` (stereo not drawn), the inhibition is 5.73% (active).

As for `COc1ccccc1NC(=O)CSc1nnc(-c2ccoc2C)n1CCc1ccccc1`, the inhibition was 4.08% (inactive).

As to `CCc1nnc(NC(=O)C2CCN(C(=O)c3ccccc3C)CC2)s1`, the inhibition was -1.24% (inactive).

Regarding `CN(C)c1ccc(CNC(=O)CN2C(=O)COc3ccc(S(=O)(=O)N4CCCC4)cc32)cc1`, the inhibition was 2.18% (inactive).

In the case of `COc1cc(C(=S)N2CCOCC2)ccc1O`, the inhibition was 11% (active).

Turning to `CCCCN(CC)CCNC(=O)c1[nH]c(C)c(C(C)=O)c1C`, the inhibition was 6.51% (inactive).

For the compound `C#CCOCCOCCOCCNc1nc(N2CCN(C(=O)C(Cc3ccc(O)cc3)n3cc(C(N)CC(C)C)nn3)CC2)nc(N2CCN(C(=O)C(Cc3ccc(O)cc3)n3cc(C(N)C(C)CC)nn3)CC2)n1` (stereo not drawn), the inhibition is 14.3% (active).

Regarding `O=C(Nc1ccc2c(c1)[C@@H]1C[C@@H](CC(=O)N3CCCCC3)O[C@@H](CO)[C@@H]1O2)NC1CCCCC1`, the inhibition is 2.19% (inactive).

In the case of `Cc1ccc(C(NC(=O)C2CCN(CCOc3ccc(Cl)cc3Cl)CC2)c2ccccn2)cc1` (stereo not drawn), the inhibition is 9.27% (active).

Turning to `Cc1ccc(C)c(NS(=O)(=O)c2ccc(OCC(=O)NCc3cccnc3)cc2)c1`, the inhibition was 2.47% (inactive).

On to `O=S1(=O)CCN(C2CCCCCCCCCCC2)CC1`, for which the inhibition was 1.94% (inactive).

Take `O=C(Nc1ccc(S(=O)(=O)Nc2ncccn2)cc1)c1cncc(Br)c1`: the inhibition is 11.3% (active).

For the compound `CCOc1c2ccc(C(=O)NCc3ccc(OC(F)(F)F)cc3)cc2nn1C`, the inhibition is 3.17% (inactive).

Regarding `CC(C)CNC(=O)CC(c1ccccc1)c1c(O)ccc2ccccc12` (stereo not drawn), the inhibition is -0.65% (inactive).

`CCOCCCNC(=O)C(NC(=O)Cc1c[nH]c2ccccc12)c1ccc(OC)cc1` (stereo not drawn): the inhibition was -1.97% (inactive).
